ChEMBL document CHEMBL3988442, “University of Dundee, Small-Polar-MMV Screening Library” (2021)
For some of these results: Measured potencies and affinities stand elsewhere.

Tests used:
Set-up in all cases: scale not given: direction of the effect not stated beside the values
[1] = target: Protein translocase subunit SecA (Escherichia coli (strain K12)) (UniProt P10408); test: Assay to Identify E. coli SecA ATPase Inhibitors; type: functional; details: 30 µM
[2] = target: T1, Ubiquitin-activating enzyme e1, putative (Leishmania donovani (strain BPK282A1)) (UniProt E9BSI1); test: Leishmania donovani Ubiquitin Activating Enzyme (LdE1); type: functional; details: 30 µM
T1 sequence (whole entry): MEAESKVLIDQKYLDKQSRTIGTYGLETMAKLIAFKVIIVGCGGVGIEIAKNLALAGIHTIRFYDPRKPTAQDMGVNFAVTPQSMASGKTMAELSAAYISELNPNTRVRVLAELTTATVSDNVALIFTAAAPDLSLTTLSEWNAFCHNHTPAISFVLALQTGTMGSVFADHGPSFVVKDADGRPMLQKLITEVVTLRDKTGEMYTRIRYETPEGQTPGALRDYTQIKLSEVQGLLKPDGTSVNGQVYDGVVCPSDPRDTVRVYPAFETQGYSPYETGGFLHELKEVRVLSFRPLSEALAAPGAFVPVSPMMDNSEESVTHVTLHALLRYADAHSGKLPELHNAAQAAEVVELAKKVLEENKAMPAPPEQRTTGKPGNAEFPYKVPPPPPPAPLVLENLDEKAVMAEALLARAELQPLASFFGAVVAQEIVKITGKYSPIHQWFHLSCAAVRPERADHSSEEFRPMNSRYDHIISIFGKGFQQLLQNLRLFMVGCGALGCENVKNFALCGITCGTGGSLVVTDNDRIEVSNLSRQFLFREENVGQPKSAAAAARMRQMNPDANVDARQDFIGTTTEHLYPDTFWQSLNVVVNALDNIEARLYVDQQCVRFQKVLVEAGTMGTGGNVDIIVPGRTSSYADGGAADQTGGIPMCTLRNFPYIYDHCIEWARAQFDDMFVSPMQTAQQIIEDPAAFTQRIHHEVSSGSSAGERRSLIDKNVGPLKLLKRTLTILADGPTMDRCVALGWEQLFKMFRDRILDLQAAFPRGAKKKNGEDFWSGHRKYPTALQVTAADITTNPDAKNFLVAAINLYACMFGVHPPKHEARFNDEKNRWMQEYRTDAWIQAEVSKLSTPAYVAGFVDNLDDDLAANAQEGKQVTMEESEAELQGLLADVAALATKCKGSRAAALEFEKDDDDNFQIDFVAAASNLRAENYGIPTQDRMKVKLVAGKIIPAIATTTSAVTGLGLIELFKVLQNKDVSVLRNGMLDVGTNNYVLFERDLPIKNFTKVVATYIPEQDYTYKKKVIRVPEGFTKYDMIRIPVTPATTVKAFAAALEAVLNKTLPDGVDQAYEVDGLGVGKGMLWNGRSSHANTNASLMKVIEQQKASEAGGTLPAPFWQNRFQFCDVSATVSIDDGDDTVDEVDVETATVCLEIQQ

[3] = target: AMP-activated protein kinase, AMPK (Homo sapiens) (UniProt P54646+O43741+P54619+Q9UGJ0+Q9Y478+Q13131+Q9UGI9); test: AMP-dependent Kinase enzyme assay. An in vitro enzyme assay that detects ADP turnover that is directly proportional to AMPK activity. This uses naive AMPK that is activated during the assay with MK-8722; type: functional; details: 30 µM
[4] = target: Sialic acid-binding Ig-like lectin 9 (Homo sapiens) (UniProt Q9Y336); test: Hs-Siglec9 ALPHAscreen SOP 20170721; details: 10 µM
Trypanosoma cruzi = test: Trypanosoma cruzi phosphomannomutase and mannose-1-phosphate guanylyltransferase assay; type: functional; details: 10 µM
[5] = target: T2, Arginase-2, mitochondrial (Homo sapiens) (UniProt P78540); test: in vitro enzyme assay to detect the production of urea directly proportional to the activity of Arginase II; type: functional; details: 33.3 µM; note: in the data most compounds retested in dose-response had high values
T2 sequence (whole entry): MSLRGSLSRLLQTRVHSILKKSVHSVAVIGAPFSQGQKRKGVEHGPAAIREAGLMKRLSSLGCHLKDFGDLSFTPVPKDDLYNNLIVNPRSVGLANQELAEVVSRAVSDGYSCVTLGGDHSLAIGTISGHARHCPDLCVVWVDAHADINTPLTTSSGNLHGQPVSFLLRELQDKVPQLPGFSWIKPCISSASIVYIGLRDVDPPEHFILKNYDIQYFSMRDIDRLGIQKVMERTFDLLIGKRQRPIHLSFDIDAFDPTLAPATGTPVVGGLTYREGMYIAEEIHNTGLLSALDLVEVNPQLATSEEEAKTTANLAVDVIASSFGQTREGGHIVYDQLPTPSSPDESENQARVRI

[6] = target: T3, Proteasome subunit beta (Trypanosoma cruzi) (UniProt O96673); test: Trypanosoma cruzi proteasome chymotrypsin-like activity (TcProtChymo) assay.; note: in the data most compounds retested in dose-response had high values; type: functional; details: 9.37 µM
T3 sequence (whole entry): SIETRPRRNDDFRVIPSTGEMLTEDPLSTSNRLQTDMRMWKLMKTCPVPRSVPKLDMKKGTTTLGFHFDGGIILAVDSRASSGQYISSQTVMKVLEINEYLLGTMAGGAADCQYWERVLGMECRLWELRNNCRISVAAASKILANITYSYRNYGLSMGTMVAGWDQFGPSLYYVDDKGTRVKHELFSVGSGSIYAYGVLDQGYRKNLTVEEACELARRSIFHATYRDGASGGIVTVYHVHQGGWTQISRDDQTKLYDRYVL

Homo sapiens = species: Homo sapiens; test: To identify inhibition of the IFN signalling (Jak-Stat) pathway via expression of an eGFP reporter gene under the control of an IFN-stimulated response element (ISRE) containing MxA promoter.; type: functional; details: 30 µM
[7] = target: T4, Tyrosyl-tRNA synthetase, putative (Trypanosoma cruzi (strain CL Brener)) (UniProt Q4DSP6); test: Trypanosoma cruzi tyrosyl tRNA synthetase (TcYRS) _High Tyrosine SOP; type: functional; details: 30 µM; note: in the data most compounds retested in dose-response had high values
T4 sequence (whole entry): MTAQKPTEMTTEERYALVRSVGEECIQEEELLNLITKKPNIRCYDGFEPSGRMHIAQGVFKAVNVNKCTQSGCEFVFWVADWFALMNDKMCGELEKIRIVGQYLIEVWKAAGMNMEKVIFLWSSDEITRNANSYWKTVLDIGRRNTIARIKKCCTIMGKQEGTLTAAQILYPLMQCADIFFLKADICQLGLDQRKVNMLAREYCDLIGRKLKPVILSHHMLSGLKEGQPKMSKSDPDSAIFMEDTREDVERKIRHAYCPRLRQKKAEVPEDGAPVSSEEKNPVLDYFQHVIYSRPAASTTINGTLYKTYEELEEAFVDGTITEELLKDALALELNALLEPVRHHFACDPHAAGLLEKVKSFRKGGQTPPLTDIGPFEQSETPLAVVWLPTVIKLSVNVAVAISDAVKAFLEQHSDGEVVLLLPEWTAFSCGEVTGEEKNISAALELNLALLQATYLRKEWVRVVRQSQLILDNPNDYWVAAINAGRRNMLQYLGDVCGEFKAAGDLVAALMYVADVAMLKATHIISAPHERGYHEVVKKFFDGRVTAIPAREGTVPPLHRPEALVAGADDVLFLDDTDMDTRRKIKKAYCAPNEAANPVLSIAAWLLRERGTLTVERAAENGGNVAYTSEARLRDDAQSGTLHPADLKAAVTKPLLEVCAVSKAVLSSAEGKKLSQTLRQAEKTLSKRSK

[8] = target: T4, Tyrosyl-tRNA synthetase, putative (Trypanosoma cruzi (strain CL Brener)); test: Trypanosoma cruzi tyrosyl tRNA synthetase (TcYRS) SOP; type: functional; details: 30 µM
[9] = target: Chromo domain-containing protein 1 (Saccharomyces cerevisiae (strain ATCC 204508 / S288c) (Baker's yeast)) (UniProt P32657); test: ScCHD-1 Enzyme Inhibition Assay; type: functional; details: 30 µM; note: in the data most compounds retested in dose-response had high values
Chain of Chromo domain-containing protein 1 (Saccharomyces cerevisiae (strain ATCC 204508 / S288c) (Baker's yeast)) (P32657 whole entry, the tested form may be a part): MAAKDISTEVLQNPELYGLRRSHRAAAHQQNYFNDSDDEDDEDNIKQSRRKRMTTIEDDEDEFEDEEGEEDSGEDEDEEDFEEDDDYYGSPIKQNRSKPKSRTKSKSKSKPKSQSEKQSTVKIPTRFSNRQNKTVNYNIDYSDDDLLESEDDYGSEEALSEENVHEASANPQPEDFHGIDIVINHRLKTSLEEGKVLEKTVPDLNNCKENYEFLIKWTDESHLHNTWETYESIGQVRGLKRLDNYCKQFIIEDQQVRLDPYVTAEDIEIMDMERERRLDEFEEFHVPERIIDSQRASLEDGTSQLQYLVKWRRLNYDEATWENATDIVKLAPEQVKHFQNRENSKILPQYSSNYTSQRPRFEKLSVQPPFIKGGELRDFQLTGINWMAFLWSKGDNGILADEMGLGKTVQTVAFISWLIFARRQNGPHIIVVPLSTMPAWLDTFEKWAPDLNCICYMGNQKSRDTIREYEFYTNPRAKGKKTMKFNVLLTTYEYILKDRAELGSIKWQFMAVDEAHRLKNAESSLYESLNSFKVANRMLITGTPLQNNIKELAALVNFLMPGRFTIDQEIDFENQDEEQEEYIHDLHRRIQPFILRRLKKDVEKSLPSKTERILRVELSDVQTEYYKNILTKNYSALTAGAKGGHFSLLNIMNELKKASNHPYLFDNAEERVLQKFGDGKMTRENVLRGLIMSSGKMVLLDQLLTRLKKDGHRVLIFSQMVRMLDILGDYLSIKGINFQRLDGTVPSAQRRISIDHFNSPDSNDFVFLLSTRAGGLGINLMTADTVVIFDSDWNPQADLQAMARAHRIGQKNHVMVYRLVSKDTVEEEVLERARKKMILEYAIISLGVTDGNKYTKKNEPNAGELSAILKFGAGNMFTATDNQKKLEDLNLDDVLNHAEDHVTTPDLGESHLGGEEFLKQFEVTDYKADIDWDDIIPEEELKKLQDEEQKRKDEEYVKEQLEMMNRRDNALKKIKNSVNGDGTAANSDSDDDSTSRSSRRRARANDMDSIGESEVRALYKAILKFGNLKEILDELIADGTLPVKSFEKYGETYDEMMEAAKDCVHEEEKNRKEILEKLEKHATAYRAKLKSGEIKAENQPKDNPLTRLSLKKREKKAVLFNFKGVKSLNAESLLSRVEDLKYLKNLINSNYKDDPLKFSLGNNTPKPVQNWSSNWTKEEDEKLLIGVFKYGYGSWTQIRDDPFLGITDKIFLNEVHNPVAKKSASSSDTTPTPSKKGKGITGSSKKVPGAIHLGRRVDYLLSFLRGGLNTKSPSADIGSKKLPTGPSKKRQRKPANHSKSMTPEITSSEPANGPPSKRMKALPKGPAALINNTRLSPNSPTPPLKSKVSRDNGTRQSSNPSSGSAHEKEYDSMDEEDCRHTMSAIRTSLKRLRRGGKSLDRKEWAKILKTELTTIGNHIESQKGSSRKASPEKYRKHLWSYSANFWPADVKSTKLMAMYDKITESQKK

Chain of Sialic acid-binding Ig-like lectin 9 (Homo sapiens) (Q9Y336 whole entry): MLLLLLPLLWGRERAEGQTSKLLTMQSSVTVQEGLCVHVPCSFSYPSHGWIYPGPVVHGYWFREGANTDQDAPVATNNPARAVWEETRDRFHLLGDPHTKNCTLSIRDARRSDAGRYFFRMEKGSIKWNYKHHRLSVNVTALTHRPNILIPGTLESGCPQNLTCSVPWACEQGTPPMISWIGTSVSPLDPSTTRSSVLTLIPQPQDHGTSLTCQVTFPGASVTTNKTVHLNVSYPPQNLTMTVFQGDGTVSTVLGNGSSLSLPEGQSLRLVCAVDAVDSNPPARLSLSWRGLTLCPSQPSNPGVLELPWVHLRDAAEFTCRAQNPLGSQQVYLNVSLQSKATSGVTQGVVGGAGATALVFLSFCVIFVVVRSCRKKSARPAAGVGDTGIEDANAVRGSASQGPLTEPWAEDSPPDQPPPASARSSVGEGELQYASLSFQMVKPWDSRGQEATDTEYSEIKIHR
Chain of Protein translocase subunit SecA (Escherichia coli (strain K12)) (P10408 whole entry): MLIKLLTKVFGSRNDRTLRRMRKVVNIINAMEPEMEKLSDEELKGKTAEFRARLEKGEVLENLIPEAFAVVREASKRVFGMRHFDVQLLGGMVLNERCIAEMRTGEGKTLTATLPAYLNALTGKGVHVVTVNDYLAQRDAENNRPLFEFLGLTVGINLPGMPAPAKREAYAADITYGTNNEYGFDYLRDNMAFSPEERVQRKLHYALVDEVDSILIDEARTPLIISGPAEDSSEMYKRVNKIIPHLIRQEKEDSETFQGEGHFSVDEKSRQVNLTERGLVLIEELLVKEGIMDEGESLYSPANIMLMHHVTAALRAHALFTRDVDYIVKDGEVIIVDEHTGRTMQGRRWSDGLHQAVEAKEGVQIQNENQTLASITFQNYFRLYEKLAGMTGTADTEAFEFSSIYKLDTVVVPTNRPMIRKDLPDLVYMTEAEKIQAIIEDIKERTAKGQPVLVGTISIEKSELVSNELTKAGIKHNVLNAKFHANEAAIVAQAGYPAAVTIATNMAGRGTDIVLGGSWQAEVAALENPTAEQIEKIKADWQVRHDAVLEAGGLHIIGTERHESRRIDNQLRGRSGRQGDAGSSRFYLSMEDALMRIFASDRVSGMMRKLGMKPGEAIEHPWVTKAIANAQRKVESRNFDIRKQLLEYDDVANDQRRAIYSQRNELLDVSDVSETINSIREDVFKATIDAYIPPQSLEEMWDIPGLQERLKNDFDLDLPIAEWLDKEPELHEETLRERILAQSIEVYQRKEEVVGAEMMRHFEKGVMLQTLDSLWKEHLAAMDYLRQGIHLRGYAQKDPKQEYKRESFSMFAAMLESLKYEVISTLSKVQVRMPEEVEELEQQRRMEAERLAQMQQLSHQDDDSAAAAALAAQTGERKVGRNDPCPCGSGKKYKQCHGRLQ

| Structure (SMILES) | Percent Effect [1] | Percent Effect [2] | Percent Effect [3] | Percent Effect [4] | Percent Effect (Trypanosoma cruzi) | Percent Effect [5] | Percent Effect [6] | Percent Effect (Homo sapiens) | Percent Effect [7] | Percent Effect [8] | Percent Effect [9] |
| --- | --- | --- | --- | --- | --- | --- | --- | --- | --- | --- | --- |
| Cc1ccc(-c2ncc(C(=O)NCCNc3ncccn3)s2)c(C)c1 | -2.83% | 5.41% | 2.58% | 1.25% | 7.83% | -2.4% | 1.8% | 11.8% | 5.42% | 16.1% | -8.22% |
| CCc1nc(NS(=O)(=O)c2cc(C)ccc2F)no1 | -0.155% | 0% | -9.72% | 8.2% | 6.13% | 15.1% | 3.84% | 1.84% | 2.73% | 6.17% | -2.85% |
| Cc1nc(-c2ccccc2)n(CC(=O)NCC(C)C)n1 | -1.39% | 13.5% | -9.59% | -7.18% | -7.08% | -4.01% | 1.62% | 19.8% | 5.42% | 13.6% | -5.55% |
| Cc1nccc([C@@H]2C[C@@H]3CCN(S(C)(=O)=O)C[C@H]3O2)n1 | -4.82% | 8.11% | -5.02% | 10.6% | 7.14% | -0.744% | 7.64% | 6.16% | 8.6% | 13.6% | -3.19% |
| O=C(Cc1cccc(F)c1)NCCNCc1ccco1 | -9.13% | 2.6% | 7.05% | -0.647% | -3.37% | -2.13% | 7.09% | 34.8% | 3.88% | 2.44% | -7.92% |
| Cc1nnc(C(C)NCC2(c3ccc(Cl)cc3)CCCC2)o1 (configuration not stated) | -2.66% | -8.11% | -5.55% | 5.04% | -1.74% | -4.76% | 7.07% | 19.5% | 0.529% | -4.88% | 0.504% |
| Cc1ccn(-c2ccccc2NCc2cccnc2C)n1 | -0.328% | 0% | 2.86% | -2.06% | -0.196% | 0% | 3.02% | 17.4% | -1.07% | -2.5% | -0.646% |
| CC(=O)c1cccc(OCCCC(=O)N(C)Cc2ccccn2)c1 | 0.239% | 0% | -2.92% | 15.9% | 4.25% | 2.86% | 10.5% | -7.21% | -0.529% | 4.88% | -9.86% |
| Cc1nc(C)n(CC2CCCN(c3ncnc4[nH]ccc34)C2)n1 (configuration not stated) | -4.25% | 11.4% | 69.9% | 5.73% | -4.21% | 0.645% | 15.8% | 42.8% | 6.25% | 5.06% | -4.67% |
| Cc1nc(C)n(CC2CCCN(CC(=O)Nc3c(C)n[nH]c3C)C2)n1 (configuration not stated) | -1.71% | 13.2% | -0.0642% | 9.58% | 3.76% | 0.766% | 8.69% | -1.17% | 5.39% | 17.1% | -9.15% |
| CC(=O)N1CCCC(c2cnc(-c3c(C)nn(C)c3C)cn2)C1 (configuration not stated) | -2.17% | 0% | 6.16% | -0.374% | -2.17% | -1.17% | -4.67% | 8.02% | 2.13% | 6.41% | -1.64% |
| Cc1cccc(COC[C@H]2CC[C@H]3[C@H](CCN3C(=O)CC3CC3)O2)n1 | -5.92% | 10.7% | 7.31% | -1.34% | -1.57% | 5.36% | 6.96% | 15.9% | 7.45% | 19.2% | -5.1% |
| O=C(CC1CCCO1)NCc1ccccc1Cn1cncn1 (configuration not stated) | -2.25% | 15.8% | -5.58% | -5.97% | -7.75% | 4.32% | 9.39% | 3.32% | 4.43% | 23.5% | -2.47% |
| COCCO[C@@H]1CCN(C(=O)c2ccc(C)o2)[C@@H]1Cc1cccnc1 | -5.36% | 0% | 9.87% | -4.82% | -3.91% | 4.17% | 8.03% | 2.29% | 5.94% | 8.54% | -1.12% |
| Cn1cc(C(=O)NCC2CCN(C(=O)NCC(F)(F)F)CC2)cn1 | -2.53% | 16.5% | -6.78% | 1.59% | -0.308% | 0.645% | 11% | 16% | 8.33% | 12.7% | -22.3% |
| Fc1cccc(N2CCCC3(C2)CN(c2ncccn2)CCO3)c1 (configuration not stated) | -0.397% | 13% | 2.68% | -5.04% | -2.66% | 3.23% | 9.4% | 23.1% | 7.41% | 14.1% | -4.87% |
| CCc1nc(CN2CCCC(N(C)Cc3cnn(C)c3)C2)no1 (configuration not stated) | -1.5% | 8.22% | -0.902% | 3.69% | 2.74% | 5.91% | 9.23% | -2.09% | 1.07% | 2.5% | -3.19% |
